Most compounds without a hit are left out; they make up all but 4.1% or so of the library.
DAX1 inh-1 – blocks DAX1 repression of SF-1 activated StAR promoter; HEK293T StAR-luciferase reporter, SF-1/DAX-1 repression relief; inhibition, % at 6.8 µM; 370,000 compounds, 1.1% hits; AID 652010;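 active = inhibition above the mean over all tested compounds plus 3 SD, cut at about 3.6% in these data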;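 note: higher inhibition means more luminescence from relief of DAX-1 repression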
hgDAF12 agonist – agonists of H. glycines DAF-12 nuclear receptor | HEK293 GAL4-hgDAF12 UAS-luciferase reporter, agonist luminescence; normalized to butyrate control | activation, % at 6.8 µM | 370,000 compounds, 1.8% hits | AID 687014;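 active = activation above a cutoff set at the mean of all screened compounds plus 3 SD, cut at about 10% in these data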
hcDAF-12 act – activators of H. contortus DAF-12 nuclear receptor; HEK293 hcDAF-12 lit1-tk-luc reporter, luminescence; 0% DMSO, 100% Δ7-dafachronic acid; activation, % at 6.8 µM; 370,000 compounds, 1.4% hits;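 active = activation above the mean of all tested compounds plus 3 SD, cut at about 5.5% in these data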
DAX1 inh-2 – inhibits human nuclear receptor DAX1. P51843. HEK293 Gal4-DAX1 luciferase reporter, luminescence. inhibition, % at 6.75 µM. 340,000 compounds, 0.99% hits. AID 504766;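 active = inhibition above the mean over all tested compounds plus 3 SD, cut at about 4.2% in these data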;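 note: inhibition shows as a rise in luminescence from relieved DAX1 repression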
Target sequence (P51843 207-470 limits assumed): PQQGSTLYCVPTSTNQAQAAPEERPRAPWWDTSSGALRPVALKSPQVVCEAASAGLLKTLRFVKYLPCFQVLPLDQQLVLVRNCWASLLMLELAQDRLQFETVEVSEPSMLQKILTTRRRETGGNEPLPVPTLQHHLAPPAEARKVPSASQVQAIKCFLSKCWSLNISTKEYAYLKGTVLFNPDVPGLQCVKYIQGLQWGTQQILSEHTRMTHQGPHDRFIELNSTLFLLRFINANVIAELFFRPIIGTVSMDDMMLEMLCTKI
ssDAF-12 act – S. stercoralis DAF-12 activation, primary screen; HEK293 ssDAF-12/GRIP1 lit1-tk-luc reporter, luminescence; % of 3 µM dafachronic acid response; activation, % at 6.8 µM; 370,000 compounds, 1% hits; AID 652126;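 active = activation above the mean over all tested compounds plus 3 SD, cut at about 0.9% in these data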
Of the large screens only hits and unclear results are named; the others gave an inactive call.

CN1CCCCC(NC(=O)C2CCCCC2)C1=O (centres undefined)	none (no result: DAX1 inh-2)
O=c1[nH]c(/C=C/c2ccc(Br)cc2)nc2ccccc12	none
CN(N=Cc1ccccc1O)C(=O)c1ccccc1N	none (no result: DAX1 inh-2)
Cc1nn2c(-c3ccc(F)cc3)ccnc2c1Cl	none
CCOC(=O)/C(C#N)=C/C1=C(N2CCOCC2)C(C)(C)OCC1	DAX1 inh-2 4.3
CC1CCCC(NC(=O)CSc2ncccc2C(=O)O)C1C (centres undefined)	ssDAF-12 act 1.2
CCn1cc(C(=O)N2CCN(c3ccc(F)cc3)CC2)c(=O)c2ccc(C)nc21	none (no result: DAX1 inh-2)
C[C@@H]1CCN(C2CC2)S(=O)(=O)c2ccc(N3CC[C@@H](N(C)C)C3)cc2O1	none (no result: DAX1 inh-2)
CCC(/C=C1\Sc2ccc(OC)cc2N1CC)=C\c1sc2ccc(OC)cc2[n+]1CCCS(=O)(=O)[O-]	ssDAF-12 act 5.6
CNC(=S)N/N=C/c1ccc2c(c1)OCCO2	none
CCSc1ccc(/C(N)=N/OC(=O)c2cccs2)cn1	DAX1 inh-1 3.9
CCCCOC(=O)Nc1ccc(C(N)=O)cc1	DAX1 inh-2 4.3
CC1=NN(c2ccccc2)C(=O)C1C(=O)C(=O)Nc1ccc(F)cc1 (centres undefined)	DAX1 inh-1 4.3, hgDAF12 agonist 10.7
CN(C)CCNC(=O)c1sc2cccc(F)c2c1Cl	none
c1ccc(-c2cc3ccccc3cn2)cc1	hcDAF-12 act 6.2
COc1ccc2oc(=O)c(-c3nc4ccccc4o3)cc2c1	none
O=C(O)C1CC=CCC1C(=O)NCc1cn2ccccc2n1 (centres undefined)	ssDAF-12 act 1.1
Cc1nc2sc(-c3ccccc3)cc2c(=O)n1/N=C/N(C)C	hgDAF12 agonist 11, ssDAF-12 act 0.9
O=C(c1ccc(Cl)s1)N1CCCC1	none
COc1ccccc1N1C(=O)S/C(=C\c2cccs2)C1=O	ssDAF-12 act 1.0
O=[N+]([O-])c1ccc2nc(CNc3nc(N4CCOCC4)nc4c3ncn4-c3ccsc3)[nH]c2c1	none (no result: DAX1 inh-1, DAX1 inh-2)
Cc1ccc(CN2CCCCC(NC(=O)c3ccc(F)c(F)c3)C2=O)cc1 (centres undefined)	none (no result: DAX1 inh-2)
CCc1ccc(NC2=CC(=O)C(=O)c3ccccc32)cc1	none
COc1cccc(C(=O)C[n+]2ccccc2/C=N/O)c1	ssDAF-12 act 1.2
Cc1cc(NS(=O)(=O)c2ccc(NS(=O)(=O)c3ccc(CC(C)C)cc3)cc2)nc(C)n1	DAX1 inh-2 5.8
O=C(NC1CC1)c1cc(-c2ccccn2)nc2ccccc12	none
Nc1cc(N)nc(SCc2cc([N+](=O)[O-])cc3c2OCOC3)n1	none
Cc1ccc(Cc2c(-c3ccccc3)nc3cc(C)c(Br)c(C)n23)cc1	ssDAF-12 act 1.3 (no result: DAX1 inh-2)
CCCN1CCN(CCCNC(=O)c2ccc3nc(N4CCCCC4)sc3c2)CC1	DAX1 inh-1 4.4
O=C(NCc1ccco1)C1CCCN(S(=O)(=O)c2cccs2)C1 (centres undefined)	none (no result: DAX1 inh-2)
O=C(CN1CCc2ccccc21)NC(=O)NCc1ccco1	ssDAF-12 act 1.0
Cc1ccccc1CN1CCCCC(NC(=O)c2ccc(N(C)C)cc2)C1=O (centres undefined)	none (no result: DAX1 inh-2)
O=C(CSCC(=O)Nc1cccc2ccccc12)Nc1cccc2ccccc12	none
COc1ccc(NC(=S)N2CCC(c3ccccc3)C2)cc1 (centres undefined)	hgDAF12 agonist 12
COC(=O)Cc1ccc(NC(=S)N2CCCC(CO)C2)cc1 (centres undefined)	hgDAF12 agonist 10
CCOc1ccc(NC(=O)CSc2cn[nH]n2)cc1	none
COc1cccc(NC(=O)/C=C/c2ccco2)c1	DAX1 inh-1 4.0, hgDAF12 agonist 11
O=C(NCc1nc2ccccc2[nH]1)c1ccco1	none
COc1ccc2nc(Cl)c(/C=N/Nc3ccccn3)cc2c1	DAX1 inh-1 4.1
Cn1cccc1C(=O)N1CCN(S(=O)(=O)c2cccs2)CC1	none (no result: DAX1 inh-2)
COc1ccc(C2NC(=O)c3ccccc3N2)cc1OC (centres undefined)	none
CC1(C)OC(=O)C2=C(CC(CCc3ccccc3)OC2c2ccc(F)cc2)O1 (centres undefined)	none (no result: DAX1 inh-2)

From PubChem
